In PubChem BioAssay AID463173 (ICCB-Longwood Screening Facility, Harvard Medical School, 2010) one finds survival data, which are given here for 86 compounds.

Screen size: about 52,000 compounds; about 4,300 (8.3%) were called active. This is one part of a sample in which actives are shown more often than they occur. Values without a mark were called inactive. Cut-off read from the data, not from the text of the source: active = survival mostly below about 52% (no sharp cut-off); inactive = mostly above about 56%.

The assay has as its system DeltatarO mutant. Description: growth inhibition of S. aureus wild type versus tarO mutant, primary screen, teichoic acid synthesis inhibitors, RN4220, OD600 (AID 463173). Particulars: OD600, 18 h, active compounds read low, screened at 18.75 µg/mL (by protocol).
On to `COc1ccc(-c2nc3ccccc3o2)cc1NC(=O)c1ccc(-c2cccc(Cl)c2C)o1`, for which the survival is 58%.
The value for `O=c1[nH]c2ccc(NCc3ccccc3F)cc2[nH]1` was 94%; that for `CCC(=O)N1CCc2cc(Br)cc(S(=O)(=O)N3CCC(C(=O)NC(C)(C)C)CC3)c21` was 84%; that for `O=C(Nc1ccc(F)c(F)c1)c1cc(S(=O)(=O)NC2CCCC2)ccc1F` was 118%.
For the compound `N#CCOc1nc(OCC#N)nc(OCC#N)n1`, the survival is 1% (active).
The value for `O=C(Nc1ccccc1C(=O)O)c1cccc(S(=O)(=O)N2CCCC2)c1` was 87%; that for `CCCCNc1nc2c(S(=O)(=O)c3ccc(Br)cc3)nnn2c2ccsc12` was 74%.
As for `CC(C)(C)c1ccc(OCCn2cc(C(=O)c3ccco3)c3ccccc32)cc1`, the survival was 35% (active).
Next, `CC1=C(c2ccc(C(C)C)cc2)S(=O)(=O)N=C1N1CCN(c2ccccc2F)CC1`: 85%; `COc1ccc(CNC(=O)Cn2nc(N3CCN(c4ccccc4)CC3)ccc2=O)c(OC)c1`: -2% (active).
Next, `CCn1cc(C(=O)N2CCN(c3ccccc3F)CC2)c(=O)c2cc(S(=O)(=O)N(C)C)ccc21`: 122%; `O=S(=O)(Nc1ccc(F)cc1F)c1ccc(Br)s1`: 22% (active); `COc1ccc2c(c1)CCc1c(C(=O)Nc3c(C)nn(Cc4ccccc4)c3C)noc1-2`: 118%.
For the compound `CCCN1CCN(CCCNC(=O)c2ccc3c(c2)sc2nc(-c4ccc(OCC)cc4)cn23)CC1`, the survival was 28% (active).
Turning to `O=C(Nc1nc2n(n1)C(c1ccc(Cl)cc1)C=C(c1ccccc1)N2)c1ccco1` (stereo unspecified), the survival is 35% (active).
The value for `CC1Oc2ccccc2N(CC(=O)NCC2CCCO2)C1=O` (stereo unspecified) was 83%; that for `CCC(Cc1ccccc1)NC(=O)c1csc2c1CCCCC2` (stereo unspecified) was 125%.
Take `CC1(C)CC(=O)C2=C(C1)NC1=C(C(=O)CC(C)(C)C1)C2c1ccc2c(c1)OCO2`: the survival was 96%.
As to `COc1ccccc1NC(=O)N1CCN(Cc2ccccc2)CC1`, the survival is 87%.
The value for `COc1ccc(NC(=O)Cn2nc(C)c3nn(-c4ccc(Cl)cc4)c(C)c3c2=O)cc1` was 85%; that for `CCc1ccccc1NC(=O)c1cc(S(=O)(=O)N2CCc3ccccc32)ccc1F` was 95%; that for `COC(=O)c1ccc(NC(=O)Cc2coc3cc(C)ccc23)cc1` was 91%.
Take `CCOC(=O)C1CCCN(S(=O)(=O)c2cc(Br)cc3c2N(C(C)=O)CC3)C1` (stereo unspecified): the survival was 72%.
Next, `COC(=O)c1sccc1S(=O)(=O)N(CC(=O)NCc1ccccc1)c1ccc(C)cc1`: 95%; `COc1ccc(C(=O)/C=C/c2cn(CC(O)CN3CCCCCC3)c3ccccc23)cc1OC` (stereo unspecified): 80%.
The value for `CN1CCN(c2ncc3c(n2)CCN(Cc2cc(Br)cs2)C3)CC1` was 109%; that for `CCOc1ccccc1CNC(=O)c1ccc2c(c1)nc1n2CCCCC1` was 87%.
In the case of `Cc1cccc(OCC(=O)OC2CCN(C)CC2)c1`, the survival was 100%.
With `O=C(CSC1=NCCN1)C1COc2ccccc2O1` (stereo unspecified), the survival is 88%.
Consider `Cc1ccc(-c2ccc(CCC(=O)O)n2-c2cccc(O)c2)cc1`, for which the survival is 68%.
Take `COc1ccc(C(=O)Nc2cccc(C(=O)OCc3cc(=O)n4nc(C5CC5)sc4n3)c2)cc1`: the survival was 115%.
The value for `COc1ccccc1NC(=O)c1ccccc1C(=O)O` was 82%.
With `COC(=O)Cn1c(SCCOc2ccccc2OC)nc2ccccc21`, the survival is 51%.
With `O=C(COCc1cc(-c2cccs2)on1)N1CCN(c2ccccc2)CC1`, the survival was 72%.
For `COc1cc(Cl)c(C)cc1NC(=O)c1cn(C2CCCC2)c(=O)c2c1c1ccccc1n2C`, the survival is 109%.
Next, `O=C(CCS(=O)(=O)c1cccc2nonc12)Nc1ccc(F)cc1F`: 124%; `CCCNC(=O)c1c(NC(=O)c2ccccc2)sc2c1CCC(C(C)(C)C)C2` (stereo unspecified): 9% (active); `CCCCCn1c(=N)c(S(=O)(=O)c2ccc(C)cc2)cc2c(=O)n3cc(C)ccc3nc21`: 84%.
The value for `CCOc1ccc(NC(=O)c2c(NCc3cc(OC)c(OC)cc3OC)sc3c2CCCC3)cc1` was 74%; that for `Cc1cccc(CN2CCC(CNC(=O)c3c(C)oc4ncnc(N5CCCCC5)c34)CC2)c1` was 77%.
For `CC(=O)Nc1nonc1-c1nnc(SCC(=O)Nc2ccccc2Cl)n1C`, the survival is 50%.
Next, `Cc1oc(-c2ccc(Cl)cc2)nc1CN1CCCC(C(=O)NCc2ccc(Cl)cc2)C1` (stereo unspecified): 59%; `CC1CCN(S(=O)(=O)c2ccc3c(ccc(=O)n3CC(=O)Nc3ccc(C(C)C)cc3)c2)CC1`: 0% (active); `Cc1cccc(-c2cc(NC(=O)C(C)(C)C)n(-c3ccccc3)n2)c1`: 99%.
The value for `Cc1cc(C)n(-c2nc3ccccc3nc2Nc2cccc(C)c2C)n1` was 21% (active); that for `Cc1cc(C)c(NC(=O)c2cc(CN3CCOCC3)on2)c(C)c1` was 70%.
In the case of `COc1ccc(-n2c(-c3ccc(C)cc3)cc3c2CC(C)(C)CC3=O)cc1Cl`, the survival is 80%.
`CC1CCc2nc3ncn(Cc4ccc(Cl)cc4)c(=O)c3cc2C1` (stereo unspecified): the survival is 85%.
The value for `COc1ccccc1NC(=O)Cn1c(=O)n(Cc2ccc3c(c2)OCO3)c(=O)c2oc3ccccc3c21` was 77%; that for `CCc1ccc(-n2nc(CO)c(C(=O)NCCCc3ccccc3)n2)cc1` was 95%; that for `CC(C)OCCCNC(=O)C(=O)Nc1c2c(nn1-c1ccccc1)CS(=O)(=O)C2` was -5% (active).
Regarding `COc1ccc(OC)c(NC(=O)C(C)n2c(=O)cc(C)c3c(C)nn(-c4ccccc4)c32)c1` (stereo unspecified), the survival is 94%.
The value for `Cc1ccc(NC(=O)Nc2cn(CC(C)C)c(=O)c3ccccc23)cc1N(C)C` was 78%; that for `Cc1ccc(-c2nc3ccccn3c2Nc2ccccc2C)s1` was 21% (active); that for `NC1CCC(c2ccccc2)CC1` (stereo unspecified) was 78%.
Next, `COc1ccc(CCNC(=O)c2ccc(Cn3c(SCc4ccccc4)nc4cccnc43)cc2)cc1`: 92%; `Cc1ccc(S(=O)(=O)N2CCN(Cc3ccc4c(c3)OCO4)CC2)cc1`: 70%.
Next, `N#Cc1cnc(SCc2ccccc2)nc1N`: 39% (active); `CCOc1ccc(CNC(=O)c2cnc3sc(N4CCOCC4)nn3c2=O)cc1`: 81%.
For the compound `COC(=O)c1ccc(-c2nc3ccc(C)cc3o2)cc1`, the survival is 102%.
For `CCCCSc1ncc(C(=O)OCC)c(N)n1`, the survival is 78% (active).
The value for `COC(=O)c1ccc(NC(=O)CN(Cc2ccccc2)S(=O)(=O)c2ccc(Cl)cc2)cc1` was 40% (active); that for `Cc1ccc(-c2nc3cc(NC(=O)c4cc5ccccc5o4)ccc3o2)cc1` was 72%.
On to `O=C(CCC(=O)N1CCSc2ccccc21)NCc1ccccc1Cl`, for which the survival was 70%.
The value for `CC1CCN(CC(=O)Nc2ccc3ccccc3c2)CC1` was 107%.
Take `O=C(CSc1nc2ccccc2nc1Cc1ccc(Cl)cc1)NCCc1ccccc1`: the survival was 69%.
Next, `COc1ccc(-c2noc(CCC(=O)Nc3ccccc3Cl)n2)cc1OC`: 97%; `CCCCOc1ccc(C2C(=O)N(C3CCCCC3)CC(=O)N2C2CCCCC2)cc1` (stereo unspecified): 94%; `Cc1c(C(=O)NCCN(C)C)sc2nc3n(c(=O)c12)CCC3`: 87%.
For `Cc1cn2c(=O)c(S(=O)(=O)NCc3ccc(F)cc3)c(C)nc2s1`, the survival was 88%.
For the compound `CCCCN(CC)C(=O)C1CCC(CNS(=O)(=O)c2cccc3nsnc23)CC1` (stereo unspecified), the survival is 83%.
The value for `Cc1ccc(-c2c(CN3CCN(c4cc(Cl)ccc4C)CC3)csc2C)cc1` was 51%; that for `CCOC(=O)c1c(S(=O)(=O)N2CCC(C(=O)Nc3cccc(C)n3)CC2)c(C)n(C)c1C` was 94%; that for `COc1ccc(-n2cc(C(=O)OCc3ccc(F)c(F)c3)c3ccccc3c2=O)cc1` was 98%.
As to `COc1ccc(-c2cn3c(n2)sc2cc(C(=O)NC4CCCCC4)ccc23)cc1`, the survival is 79%.
As to `CCCCCOC(=O)CSc1nc2sc3c(c2c(=O)n1Cc1ccccc1)CC(C)(C)OC3`, the survival is 41% (active).
Next, `Nc1nnc(CCC(CCc2nnc(N)s2)(CCc2nnc(N)s2)C(=O)c2ccccc2)s1`: 92%; `CCCC(=O)N(c1ccc2oc3c(c2c1)CCCC3)S(=O)(=O)c1ccc(CC)cc1`: 39% (active).
Next, `COc1ccc(CNC(=O)CSc2nc3ccccc3nc2Cc2ccccc2OC)cc1`: 70%; `Cc1ccc(NC(=O)C(=O)NCC(c2cccnc2)N2CCc3ccccc32)cc1Cl` (stereo unspecified): 97%; `Cc1ccc(NC2=CC(c3ccccc3F)N(c3ccc(C)cc3)C2=O)cc1` (stereo unspecified): 49%.
As for `CN1/C(=C/C(=O)C2CCC2)Sc2ccccc21`, the survival was 56%.
As for `Cc1c(Cl)cccc1Nc1nn2c(=O)c3ccc(C(=O)N(C)Cc4ccccc4)cc3nc2s1`, the survival was 81%.
The value for `c1ccc(C2SCCN2c2ccccc2)cc1` (stereo unspecified) was 97%; that for `CCCc1cc(=O)[nH]c2nnc(SCCC(C)C)n12` was 90%.
The value for `CC(C)c1ccc2c(c1)NC(c1ccncc1)=NC(c1cccs1)=N2` was 72%.
